According to PubChem BioAssay:
Calls of active or inactive are those of the source.

assay: CREB reporter modulators without forskolin, primary screen, cell-based, PC12, CRE-LacZ reporter, unstimulated (AID 1145); conditions: no forskolin, luminescence, 4.5 h, higher = more signal, called active from +8 up or from −8 down

z-score, inactive:
C=CC[C@H](OC(=O)Nc1ccc(SC)cc1)c1ccc(O)c2ccccc12 4.1
O=C1O[C@@H](c2ccccc2)[C@@H](c2ccccc2)N2[C@@H](c3ccc(OCCO)cc3)[C@]3(C(=O)Nc4ccc(C#CC5=CCCCC5)cc43)[C@@H](C(=O)NC[C@H](O)c3ccccc3)[C@H]12 -0.329
O=C1O[C@H](c2ccccc2)[C@H](c2ccccc2)N2[C@H]1[C@@H](C(=O)O)[C@]1(C(=O)Nc3ccc(C#CCCO)cc31)[C@H]2c1ccccc1OCCO -0.195
CC(C)c1ccc(NN2C(C(O)c3ccc(C#N)cc3)C=CC3C(=O)N(c4ccccc4)C(=O)C32)cc1 (stereo not given) 0.812
C[N+](C)(C)CCCC[C@@H]1NC(=O)[C@@H]2C[C@H](C(=O)NCCCCCCN)[C@H](c3cccc(OCCO)c3)N2C1=O 2.84
CC(C)[Si]1(C(C)C)OCc2cc(C3CC3)nc(-c3ccc(Oc4ccccc4)cc3)c21 -0.113
COCCOC(=O)N1C(=O)[C@@]2(c3cc(C#CC4(O)CCCCCC4)ccc31)[C@H](c1ccc(O)cc1)N1[C@H](c3ccccc3)[C@H](c3ccccc3)OC(=O)[C@H]1[C@@H]2C(=O)N1CCN(c2ncccn2)CC1 -0.141
COC(=O)c1c(CC[C@@H](CO)NC(=O)N[C@@H](C)Cn2cc(-c3ccccn3)nn2)oc(C(C)=O)c1C(=O)OC 1.21
CCOC(=O)[C@@H]1CCCCN1C(=O)C(=O)OC 0.362
CN(C)c1ccc(C(O)C2C=CC3C(=O)NC(=O)C3N2Nc2ccccn2)cc1 (stereo not given) -1.49
CC#CCO[Si](C#Cc1ccccc1)(C(C)C)C(C)C -0.985
CC(=O)N1CC2(CC2)CC1c1ccccc1 (stereo not given) 0.397
COCCOC(=O)N1C(=O)[C@@]2(c3cc(C#CCC(C(=O)OC)C(=O)OC)ccc31)[C@H](c1ccc(OCCO)cc1)N1[C@H](c3ccccc3)[C@H](c3ccccc3)OC(=O)[C@H]1[C@@H]2C(=O)N1CCc2cc(OC)c(OC)cc2C1 -0.0607
C=CCC(OC(C)=O)[C@@H]1[C@@H](N(Cc2cccc3ccccc23)C(=O)Cc2ccc(F)cc2)c2cc(OCCCO)ccc2N1C(=O)c1ccc2ccccc2c1 (stereo not given in full) -0.724
CN1C2C=C(CCCO)C(C3C(=O)N(C(N)=O)C(=O)C32)C1C1CC1 (stereo not given) 0.522
CCCN1C(=O)[C@]2(Cc3ccccc31)N=C(c1ccc(OCCCO)cc1)O[C@@H]2c1ccccc1 0.344
NCCCCCNC(=O)[C@@H]1C[C@@H]2C(=O)N[C@@H](CCCCN)C(=O)N2[C@@H]1c1ccc(O)cc1 0.0205
Cc1ccc(C(C)CC(O)C2C=CC3C(=O)N(c4ccccc4)C(=O)C3N2Nc2ccccc2)o1 (stereo not given) 0.636
CCCNC(=O)[C@@H]1c2ccccc2C(=O)N(Cc2ccc(OC(F)(F)F)cc2)[C@H]1c1ccc(CO)cc1 -0.322
CC(C)C(CO)N1C(=O)[C@@H]2[C@H]3C(=O)OCC=C[C@H]3OC23C=CCN(c2ccc(Cl)cc2)C(=O)[C@@H]13 (stereo not given in full) 0.203
CC(C)c1ccc(NN2C(C(O)c3ccc(F)cc3)C=CC3C(=O)N(c4ccccc4)C(=O)C32)cc1 (stereo not given) 0.812
OCCCC1=CC(c2ccc(CN3CCCC3)cc2)N(Cc2cc3c(cc2Br)OCO3)CC1 (stereo not given) -0.932
COc1cc2c(cc1O)C(c1cccs1)N(Cc1cc3c(cc1Br)OCO3)CC2 (stereo not given) 0.0924
CCCNC(=O)[C@@]1(Sc2ccc(C)cc2)CC(=O)N(C2Cc3ccccc3C2)[C@@H]1c1ccc(CO)cc1I -0.374
CC(C)=C1C(=O)C(c2ccccc2)=C2CN3C(=O)N(CCc4ccccc4)C(=O)[C@]3(Cc3ccc(C(F)(F)F)cc3)[C@H]21 0.966
COc1cccc(C)c1NC(=O)O[C@H]1[C@H](OC(=O)Nc2ccccc2-c2ccccc2)[C@H](OC(=O)Nc2ccccc2-c2ccccc2)[C@@H](OC)O[C@@H]1CO -0.207
COCCCNC(=O)[C@@]1(CCC(=O)OC(C)(C)C)N=C(c2ccc(OCCCO)cc2)O[C@H]1c1ccccc1N=[N+]=[N-] 0.456
COc1cc2c(cc1O)C(c1ccc(CN3CCCC3)cc1)N(Cc1cc3c(cc1Br)OCO3)CC2 (stereo not given) 0.389
CCCC[C@@H](O)C1=C(COC)C[C@H]2C(=O)N(C)C(=O)[C@H]2[C@H]1CO -0.0581
COC(=O)C(CC#Cc1ccc2c(c1)[C@]1(C(=O)N2)[C@H](c2ccc(O)cc2)N2[C@H](c3ccccc3)[C@H](c3ccccc3)OC(=O)[C@H]2[C@@H]1C(=O)NC[C@H](O)c1ccccc1)C(=O)OC -0.0566
COC(=O)C1=CC(CCCO)=CC(c2ccc(CN3CCCC3)cc2)N(Cc2cccc(OC(F)(F)F)c2)C=C1C(=O)OC (stereo not given) -0.554
NC(=O)NCC#Cc1ccc2c(c1)[C@]1(C(=O)N2)[C@H](c2ccccc2OCCO)N2[C@H](c3ccccc3)[C@H](c3ccccc3)OC(=O)[C@H]2[C@@H]1C(=O)O 0.595
COC(=O)[C@@H]1N=C(c2ccc(OCCCO)cc2)O[C@@H]1c1ccccc1 -0.594
C=CCC(OC(C)=O)[C@@H]1[C@@H](N(Cc2cccc3ccccc23)C(=O)Cc2ccc(OC)cc2)c2cc(OCCCO)ccc2N1C(=O)c1ccc(-c2ccccc2)cc1 (stereo not given in full) 0.106
CC(C)[Si]1(C(C)C)OCc2cc(-c3ccc(-c4ccc(Cl)c(Cl)c4)o3)nc(-c3ccccc3)c21 0.484
